Data as given in PubChem BioAssay (NCATS).
Inconclusive results are not listed. More than one record can exist for a structure, and the calls need not agree. Active and inactive are the calls of the source. Calls follow the shape of the dose curve; as a rule, active = well fitted curve in the direction sought with a large enough effect; inconclusive = small, poorly fitted or top-dose-only effect, or another doubt; inactive = no such curve, though single readings can be large; an effect the other way counts as inactive or inconclusive.

Key:
[1] = biological target: Glutathione peroxidase 1 (Homo sapiens) (UniProt P07203); experiment: Primary qHTS Assay for Inhibitors of Recombinant Selenoprotein Glutathione Peroxidase 1 (GPX1) (AID 1845191); also: nearly all actives have a fitted effect of over 65% in size; also: potency is read from the fitted curve at half-maximal effect
Sequence of Glutathione peroxidase 1 (Homo sapiens) (P07203 whole entry, looked up): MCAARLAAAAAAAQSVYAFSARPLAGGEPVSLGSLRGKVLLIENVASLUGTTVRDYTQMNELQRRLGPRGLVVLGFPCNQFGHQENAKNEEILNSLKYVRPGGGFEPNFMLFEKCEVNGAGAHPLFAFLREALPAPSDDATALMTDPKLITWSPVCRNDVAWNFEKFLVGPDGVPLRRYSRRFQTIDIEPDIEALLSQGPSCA
In short: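 GR-coupled readout: NADPH consumption tracked by fluorescence, ex 340/em 450 nm, at t=0 and after 15 min at RT. Final mix 10 nM GPX1, 1 mM GSH, 0.5 mM CHP, 0.5 mM NADPH, 100 nM GR, 0.01% BSA, following 30 min enzyme–compound preincubation.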

[2] = biological target: Phospholipid hydroperoxide glutathione peroxidase GPX4 (Homo sapiens) (UniProt P36969); experiment: Primary qHTS Assay for Inhibitors of Recombinant Selenoprotein Glutathione Peroxidase 4 (GPX4) (AID 1845192); also: nearly all actives have a fitted effect of over 65% in size; also: potency is read from the fitted curve at half-maximal effect
Sequence of Phospholipid hydroperoxide glutathione peroxidase GPX4 (Homo sapiens) (P36969 whole entry, looked up): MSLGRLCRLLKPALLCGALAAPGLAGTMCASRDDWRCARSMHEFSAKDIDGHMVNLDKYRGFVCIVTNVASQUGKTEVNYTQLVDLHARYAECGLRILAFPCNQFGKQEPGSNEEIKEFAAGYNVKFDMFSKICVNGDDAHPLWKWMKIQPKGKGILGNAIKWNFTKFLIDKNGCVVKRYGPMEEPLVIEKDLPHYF
In short: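 Steps: GPX4 plus compound, 30 min RT; add GR/GSH/NADPH master mix; start with cumene hydroperoxide; read 340/450 nm fluorescence at 0 and 15 min. Finals were 200 nM GPX4, 1 mM GSH, 0.5 mM CHP, 0.5 mM NADPH, 100 nM GR.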

[3] = biological target: Luciferin 4-monooxygenase (Photinus pyralis) (UniProt P08659); experiment: Primary firefly luciferase (FLuc) qHTS assay for identification of artifact compounds. (AID 1845220); settings: outcome: dose series up to 54.1 µM unless noted; also: nearly all actives have a fitted effect of over 60% in size
In short: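 Enzymatic FLuc inhibition assay: compounds pre-exposed to luciferin/ATP (10 uM each) for 15 min, then purified P. pyralis enzyme at 10 nM added. Read-out: luminescence at 5 min.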

[4] = Primary fluorescence-based thiol-reactive (MSTI) qHTS assay for identification of artifact compounds. (AID 1845221);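 also: series mostly up to about 54 µM; thiol-reactive compounds lower the probe fluorescence signal; nearly all actives have a fitted effect of over 65% in size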
In short: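 Probe: MSTI 4 uM, PBS pH 7.4, 2% DMSO. Incubation 1 h, RT, light-protected. Readout fluorescence 525/598 nm.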

[5] = test system: Nanoluciferase (engineered Oplophorus gracilirostris luciferase); experiment: Primary Nanoluciferase (NLuc) qHTS assay for identification of artifact compounds. (AID 1845222);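 also: NLuc secreted into diluted conditioned medium of S16 cells; series mostly up to about 54 µM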
In short: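 S16 cell supernatant NLuc, 1:55; cpds qHTS; 15 min RT dark; Nano-Glo substrate 1:100, 5 min; luminescence; Hill fit of % inhibition.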

[6] = Primary redox qHTS assay for identification of artifact compounds. (AID 1845223)
In short: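 Redox-cycling detection via DTT (250 uM final) oxidation coupled to Amplex Red (25 uM)/HRP (250 mU/mL) in HBSS. 15 min preincubation plus 30 min after DTT, room temperature. Ex/Em 525/598 nm; 4-parameter Hill fit against DMSO and 10 uM DA3003.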

Measured: Potency

C[C@@H]1C[C@H]2[C@@H]3C[C@H](F)C4=CC(=O)C=C[C@]4(C)[C@@]3(F)[C@@H](O)C[C@]2(C)[C@@]1(O)C(=O)CO
inactive: all assays above

O=c1[nH]cnc2c1ncn2[C@@H]1O[C@H](CO)[C@@H](O)[C@H]1O
inactive: all assays above

Cc1ccc(C(C)C)cc2c(C)ccc1-2
inactive: [2]

Cc1cccc(Nc2cc(Cl)nc(SCC(=O)O)n2)c1C
not listed: [5]
inactive: all other assays above

c1ccc2c(CC3=NCCN3)cccc2c1
inactive: [1] | [2]

CCCCOc1cc(C(=O)OCCN(CC)CC)ccc1N
inactive: all assays above

CCOC(=O)[C@H](CCc1ccccc1)N[C@@H](C)C(=O)N1C(=O)N(C)C[C@H]1C(=O)O
inactive: all assays above

CC/C=C(\C(=O)N[C@@H]1C(=O)N2C(C(=O)OCOC(=O)C(C)(C)C)=C(COC(N)=O)CS[C@H]12)c1csc(N)n1
11.2 µM (active) and inactive: [2]
active: [1] 9.04 µM
inactive: all other assays above

CC(C)c1c(C(=O)Nc2ccccc2)c(-c2ccccc2)c(-c2ccc(F)cc2)n1CC[C@@H](O)C[C@@H](O)CC(=O)O
inactive: [1] | [2] | [3] inactive [at 25.7 µM] | [4] | [5]

Nc1ccc(S(=O)(=O)Nc2nccs2)cc1
inactive: all assays above

O=C(CCCN1CCN(c2ccccn2)CC1)c1ccc(F)cc1
inactive: all assays above

C[C@]12CC[C@@H]3c4ccc(O)cc4CC[C@H]3[C@@H]1CC[C@@H]2OC(=O)CCC1CCCC1
inactive: all assays above
